A short description of assay [1]: qHTS RealTime-Glo MT Cell Viability Assay in HepG2 cells - 24 hour (AID 1224867). Further: nearly all actives have a fitted effect of over 50% in size. The method in brief: (§1)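 Viability was tracked continuously by NanoLuc luminescence from prosubstrate reduced by living HepG2 cells, at successive time points over 40 h of compound exposure. Cells with reagent were preincubated 5 h at 37 °C before compound addition.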
A short description of assay [2]: qHTS RealTime-Glo MT Cell Viability Assay in HEK293 cells - 32 hour (AID 1224868). Further: top concentration of the series differs between compounds; nearly all actives have a fitted effect of over 50% in size. The method in brief:
(§2)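 Viability tracked continuously by luminescence as live cells reduce a prosubstrate for NanoLuc; HEK293 cells preincubated 5 h, compound-treated at 37 C, and read at 0, 8, 16, 24, 32 and 40 h.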

The nature of assay [3]: A CellTox Green Cytotoxicity Assay to monitor cytotoxicity in HEK293 cells - 0 hour (AID 1224869). Further: nearly all actives have a fitted effect of over 50% in size. Summed up:
(§3)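 Real-time, in one plate: 600 HEK293 cells/well with dead-cell DNA dye, pinned compound after 5 h, 37 C incubation over 40 h; viable cells give no appreciable fluorescence.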

A short description of assay [4]: qHTS RealTime-Glo MT Cell Viability Assay in HepG2 cells - 40 hour (AID 1224870). Further: nearly all actives have a fitted effect of over 50% in size. Summed up:
(§4)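 HepG2 cells mixed with RealTime-Glo MT reagents (NanoLuc plus cell-permeant prosubstrate) were seeded at 600 cells/well, incubated 5 h at 37 C/5% CO2, then pinned with compounds in DMSO; nonlytic luminescence tracked viability during 40 h treatment.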

Assay [5] in a line: A CellTox Green Cytotoxicity Assay to monitor cytotoxicity in HEK293 cells - 40 hour (AID 1224871). Further: nearly all actives have a fitted effect of over 45% in size. Further: potency means the concentration at half of the fitted maximal effect. Summed up: as §3
Assay [6] is described as follows: qHTS RealTime-Glo MT Cell Viability Assay in HEK293 cells - 16 hour (AID 1224872). The method in brief: as §2
Assay [7] in a line: qHTS RealTime-Glo MT Cell Viability Assay in HEK293 cells - 40 hour (AID 1224874). Further: nearly all actives have a fitted effect of over 50% in size. The settings on record: RealTime-Glo luminescence; max response: stronger effect = lower value. The method in brief:
(§5)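 Kinetic, non-lysing viability readout. Seed HEK293 (600/well) with reagent, incubate 5 h at 37 C/5% CO2, pin 23 nL compound in DMSO, incubate at 37 C, read luminescence at 0, 8, 16, 24, 32, 40 h.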

Assay [8] in a line: A CellTox Green Cytotoxicity Assay to monitor cytotoxicity in HEK293 cells - 24 hour (AID 1224875). Further: series mostly up to about 77 µM; nearly all actives have a fitted effect of over 45% in size. Summed up:
as §3

A short description of assay [9]: A CellTox Green Cytotoxicity Assay to monitor cytotoxicity in HepG2 cells - 16 hour (AID 1224876). Further: nearly all actives have a fitted effect of over 45% in size. Summed up: (§6)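 Cytotoxicity was tracked as dead-cell DNA fluorescence in HepG2 cells treated with test compounds at 37 C; each time-point value comes from one kinetic series spanning 0, 8, 16, 24, 32 and 40 h.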
A short description of assay [10]: qHTS RealTime-Glo MT Cell Viability Assay in HepG2 cells - 32 hour (AID 1224877). Further: nearly all actives have a fitted effect of over 55% in size. Summed up:
as §1

A short description of assay [11]: A CellTox Green Cytotoxicity Assay to monitor cytotoxicity in HepG2 cells - 24 hour (AID 1224878). Further: nearly all actives have a fitted effect of over 45% in size. Summed up:
as §6

A short description of assay [12]: A CellTox Green Cytotoxicity Assay to monitor cytotoxicity in HepG2 cells - 40 hour (AID 1224879). Further: nearly all actives have a fitted effect of over 40% in size. The method in brief:
as §6

A short description of assay [13]: A CellTox Green Cytotoxicity Assay to monitor cytotoxicity in HEK293 cells - 32 hour (AID 1224881). Further: nearly all actives have a fitted effect of over 40% in size. The method in brief:
as §3

Assay [14] is described as follows: qHTS assay to identify small molecule agonists of H2AX (AID 1224845; active means well fitted activation curve with a large enough effect in the signal ratio in the repeat runs, not every such curve was filed as active; the % refers to the signal ratio). The method in brief:
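Wild-type CHO-K1 cells plated overnight, then exposed 3 hr at 37C to compounds at 15 concentrations (0.76% DMSO). Lysed, then HTRF anti-pH2AX(S139)-cryptate/anti-H2AX-d2 detection after 24 hr at room temperature; emissions 665 and 620 nm.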

Assay [15] can be described thus: qHTS assay to identify small molecule agonists of the hypoxia (HIF-1) signaling pathway (AID 1224846; active means well fitted activation curve with a large enough effect in the signal ratio in the repeat runs, not every such curve was filed as active; the % refers to the signal ratio). The method in brief: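 ME-180 HRE-bla reporter cells; compounds in DMSO, 17 h at 37C; read-out beta-lactamase via CCF4-AM FRET.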
Assay [16] is described as follows: qHTS assay to identify small molecule agonists of H2AX - cell viability counter screen (AID 1224847; calls by dose curve; further: top concentration of the series differs between compounds; nearly all actives have a fitted effect of over 30% in size). Summed up:
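Quantitative HTS viability measurement: CHO-K1 wild-type cells in serum (10% FBS) medium, short 3 hr drug exposure at 37C with 0.76% DMSO, CellTiter-Glo luminescent detection.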

The nature of assay [17]: qHTS RealTime-Glo MT Cell Viability Assay in HEK293 cells - 0 hour (AID 1224880). The method in brief: as §5
Assay [18] in a line: qHTS RealTime-Glo MT Cell Viability Assay in HepG2 cells - 8 hour (AID 1224873). Further: nearly all actives have a fitted effect of over 55% in size. Summed up:
as §4

Values joined by “and” are separate entries in the source; they are usually repeats but may differ in a detail not shown here. Equal entries are not always repeated. Records with an inconclusive call do not appear. The source holds several records for some structures; these can differ, active in one and inactive in another. Active and inactive are the calls of the source. Unless noted, the call rests on the fitted dose curve; in most records, active means well fitted curve in the direction sought with a large enough effect in the repeat runs; inconclusive means weak or mixed curves; inactive means no such curve, though single readings can be large; an effect the other way counts as inactive or inconclusive.
On the % scale 0 is the no-effect control and ±100 the full control effect.

Turning to `O=c1c(O)c(-c2ccc(O)c(O)c2)oc2cc(O)cc(O)c12`, the Potency entry in [1], in assay [2], in assay [3], in assay [4], in assay [5] and in [6] was “inactive” in each case. The Potency entry in assay [8], in [9], in assay [10], in [11], in assay [12] and in [13] was “inactive” in each case. Besides, the max response in [7] is -22.5% (inactive).
As to `CC/C=C(\C(=O)N[C@@H]1C(=O)N2C(C(=O)OCOC(=O)C(C)(C)C)=C(COC(N)=O)CS[C@H]12)c1csc(N)n1`, the Potency result in [14], in assay [16], in assay [1], in [2], in assay [3] and in assay [4] was “inactive” each time. Further, the Potency entry in [5], in [8], in [9], in [10], in assay [11] and in assay [12] was “inactive” in each case. The Potency result in [17] and in assay [13] was “inactive” each time. In addition, the result in [15] was inactive. Further, in [7], the max response was 11.8% (inactive) and 8.9% (inactive).
Consider `Clc1cccc(Cl)c1NC1=NCCN1`, for which the Potency result in [14], in assay [16], in [1], in assay [2], in assay [3] and in assay [4] was “inactive” each time. The Potency entry in assay [5], in assay [6], in assay [9], in assay [10], in [11] and in assay [12] was “inactive” each time. Moreover, the Potency entry in [17] and in assay [13] was “inactive” in each case. Besides, the max response in assay [7] was 1.29% (inactive) and 0.883% (inactive).
Regarding `O=C(NCC1CCCCN1)c1cc(OCC(F)(F)F)ccc1OCC(F)(F)F` (stereo not given), the Potency entry in assay [14], in [16], in assay [1], in assay [2], in [3] and in [4] was “inactive” in each case. The Potency entry in [5], in assay [6], in [18], in [8], in assay [9] and in assay [10] was “inactive” throughout. Moreover, the Potency entry in [11], in [12], in assay [17] and in assay [13] was “inactive” in each case.
Take `CCCCCCCC(=O)O`: the Potency result in assay [14], in [16], in assay [1], in assay [2], in [3] and in [4] was “inactive” throughout. The Potency entry in [5], in assay [18], in [9], in assay [10], in [11] and in [12] was “inactive” in each case. In addition, the Potency entry in assay [17] and in [13] was “inactive” each time. Besides, the call in assay [15] was inactive. In assay [7], the max response was 3.06% (inactive) and 7% (inactive).
Regarding `COc1c(Cl)ccc(Cl)c1C(=O)O`, the Potency entry in assay [14], in [16], in assay [1], in [2], in [3] and in [4] was “inactive” each time. The Potency entry in [5], in assay [18], in assay [8], in assay [9], in [10] and in assay [11] was “inactive” each time. The Potency result in assay [12], in [17] and in assay [13] was “inactive” in each case. Moreover, in assay [15], the molecule was called inactive. In addition, the max response in assay [7] is 2.72% (inactive) and -3.19% (inactive).
`O=C1O[C@H]([C@H](O)CO)C(O)=C1O`: the Potency entry in assay [14], in [16], in assay [1], in assay [2], in [3] and in assay [4] was “inactive” each time. Further, the Potency result in [5], in [18], in assay [8], in assay [9], in [10] and in [11] was “inactive” each time. Besides, the Potency entry in [12], in [17] and in assay [13] was “inactive” throughout. The result in assay [15] was inactive. Besides, in [7], the max response was 0.913% (inactive) and 0.152% (inactive).
For `CCN(CC)CCNC(=O)c1ccc(N)cc1`, the Potency result in assay [14], in assay [16], in assay [1], in assay [2], in assay [3] and in assay [4] was “inactive” throughout. For the same molecule, the Potency entry in assay [5], in [6], in [9], in [10], in assay [11] and in [12] was “inactive” throughout. Further, the Potency entry in assay [17] and in [13] was “inactive” each time. Moreover, in assay [7], the max response is 3.82% (inactive) and 1.96% (inactive).
Consider `Cc1ncc(CO)c(CO)c1O`, for which the Potency result in [14], in assay [16], in assay [1], in [2], in assay [3] and in [4] was “inactive” in each case. For the same molecule, the Potency result in assay [5], in assay [9], in assay [10], in [11], in assay [12] and in [17] was “inactive” throughout. Further, the Potency result in assay [13] was “inactive”. In assay [7], the max response is 6.27% (inactive) and -1.31% (inactive) and 5.41% (inactive).
Turning to `Cc1ccccc1Cl`, the Potency entry in [14], in assay [16], in assay [1], in assay [2], in assay [3] and in assay [4] was “inactive” throughout. Besides, the Potency entry in assay [5], in [9], in [10], in [11], in [12] and in assay [17] was “inactive” in each case. In addition, the Potency entry in assay [13] is “inactive”. Besides, in assay [15], the molecule was called inactive. The max response in [7] is 1.86% (inactive).
In the case of `Nc1cccc(N)n1`, in assay [15], the molecule was classed as inactive. Besides, the Potency entry in assay [16], in assay [1], in assay [2], in assay [3], in assay [4] and in assay [5] was “inactive” throughout. For the same molecule, the Potency entry in assay [18], in assay [8], in assay [9], in assay [10], in [11] and in assay [12] was “inactive” throughout. Moreover, the Potency result in [17] and in [13] was “inactive” in each case. Moreover, in assay [7], the max response was 0.328% (inactive) and -0.427% (inactive).
Consider `CC(C)(C)NC[C@H](O)COc1nsnc1N1CCOCC1`, for which the Potency result in assay [14], in [16], in [1], in assay [2], in assay [3] and in assay [4] was “inactive” in each case. Moreover, the Potency entry in assay [18], in assay [9], in assay [10], in assay [11], in assay [12] and in [17] was “inactive” throughout. Further, the Potency entry in assay [13] is “inactive”. For the same molecule, the Potency entry in assay [5] was “inactive and 3.38 µM (active)”. Further, the max response in [7] is -0.31% (inactive) and -1.2% (inactive).
As for `Brc1ccc(Oc2ccc(Br)cc2)cc1`, the Potency entry in assay [14], in assay [16], in assay [1], in assay [2], in [3] and in assay [4] was “inactive” in each case. For the same molecule, the Potency result in assay [5], in [18], in assay [8], in assay [9], in [10] and in [11] was “inactive” in each case. Besides, the Potency entry in [12], in [17] and in assay [13] was “inactive” each time. Also, the molecule was classed as inactive in assay [15]. Moreover, in assay [7], the max response was -1.97% (inactive) and -5.7% (inactive).
As for `Cc1ccc(Cl)cc1`, the Potency entry in assay [14], in assay [16], in [1], in [2], in assay [3] and in [4] was “inactive” throughout. Besides, the Potency result in [5], in assay [18], in assay [8], in assay [9], in assay [10] and in [11] was “inactive” in each case. In addition, the Potency result in assay [12], in assay [17] and in assay [13] was “inactive” in each case. Further, in [15], the molecule was called inactive. In addition, in [7], the max response was 3.18% (inactive) and 19.9% (inactive).
For `O=C(O)C1=NN(c2ccc(S(=O)(=O)O)cc2)C(=O)C1`, the call in assay [15] was inactive. Further, the Potency result in assay [16], in assay [1], in assay [2], in [3], in assay [4] and in [5] was “inactive” in each case. For the same molecule, the Potency entry in assay [6], in assay [8], in [9], in [10], in assay [11] and in assay [12] was “inactive” in each case. Besides, the Potency entry in [17] and in assay [13] was “inactive” in each case. For the same molecule, the max response in assay [7] is 6.57% (inactive) and 2.54% (inactive).
